Data on 40 compounds can be found in PubChem BioAssay (NCI).

This is part of a sample that, as a whole, favours compounds with a hit. Of some 83,000 tested, about 20% had one in any assay.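 Treatment: one concentration, 48 hours, 96-well format. Scoring: percent growth, with anything below 10 considered active.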 Activity calls are given as the source filed them.

This assay deals with SW-620 colon. Kind of assay: NCI-60 one-dose screen, 48 h (100 = growth as untreated, 0 = no growth, -100 = all killed). The conditions noted are these: 10 µM unless noted. The protocol: Growth inhibition of the SW-620 human tumor cell line is measured as a screen for anti-cancer activity. Cells are grown in 96 well plates and exposed to the test compound for 48 hours. Compounds are tested at a single concentration, which is 10^-5 M for most compounds. The reported endpoint is percent growth (GI% or GIPRCNT), where numbers from 0 - 100% represent growth inhibition, and numbers from -100% - 0 represent cell death. For example, a value of 40 represents 60% growth inhibition. A value of 0 means no net growth occurred over the course of the experiment. A value of -40 indicates 40% of cells at the beginning of the experiment died by the end of the experiment. A value of -100 means all cells are dead at the end of the experiment.
NCI-60 Human Tumor Cell Lines Screen was performed using the standard one-dose NCI protocol, which is described in more detail at https://dtp.cancer.gov/discovery_development/nci-60/default.htm.
Compounds with GIPRCNT values below 10 were considered active. Activity score was based on GIPRCNT using the following formula: […]
Score is 0 for GIPRCNT values of 100 or above, 50 for GIPRCNT values of 0, and 100 for GIPRCNT values of -100.
In the case of `COc1cc2c(cc1-c1c(C)noc1C)ncc1nc(C3CC3)n([C@H](C)COC(F)F)c12`, the growth was 62.7% (inactive). The same measure for `COc1cc(/C=C/c2cc(/C=C/c3ccc(O)c(OC)c3)n(-c3ccccc3)c(=O)n2)ccc1O`: 78.4% (inactive). The same measure for `c1ccc2[nH]c(-c3ccc(Nc4nc(N5CCCCC5)nc(N5CCOCC5)n4)cc3)nc2c1`: 5.3% (active). The same measure for `Cc1cc(N2CCCCC2)nc(N(CCNc2ccnc3cc(Cl)ccc23)Cc2ccco2)n1`: 21.9% (inactive); for `C=C1C(=O)O[C@H]2[C@H]1CC/C(COC(=O)NCc1c[nH]c3ccccc13)=C\CC[C@@]1(C)O[C@@H]21`: 2.62% (active). `COC(=O)[C@@H]1[C@H]2C[C@H]3c4[nH]c5cc(OC)ccc5c4CCN3C[C@@H]2C[C@H](OC(=O)/C=C/c2ccnc(OC)c2)[C@H]1OC`: the growth is 98.3% (inactive). Turning to `Clc1ccccc1-c1nc(Nc2nc3ccccc3s2)nc(C(Cl)(Cl)Cl)n1`, the growth was 39.5% (inactive). The same measure for `C=C(C)[C@@H]1CC[C@]2(C(=O)OC)CC[C@]3(C)[C@H](CC[C@@H]4[C@@](C)(CC/C(N)=N/O)[C@H](C(=C)C)CC[C@]43C)[C@@H]12`: 97.4% (inactive); for `Cn1cc(-c2nc(-c3c[nH]c4ncccc34)cs2)c2cc(Cl)ccc21`: 73.3% (inactive).

As to `COc1ccccc1CNc1nc(N)nc2[nH]c3ccc(O)cc3c12`, the growth was 25.9% (inactive).

On to `COc1ccc2c(c1)C/C(=C\c1cc(-c3cc(OC)c(OC)c(OC)c3)n[nH]1)C2=O`, for which the growth was 91.1% (inactive). Take `CC(=O)N1N=C(c2ccc(C)cc2)CC1c1ccc(Oc2ccc(Br)cc2)cc1` (stereo not given): the growth is 86.7% (inactive).

As for `O=C1NC(c2ccc(Cl)c(Cl)c2)=C/C1=C\c1ccccc1`, the growth was 56.8% (inactive). The same measure for `OCCNc1nc(Nc2ccc(Cl)c(Cl)c2)nc2ccccc12`: 28.6% (inactive); for `Cn1cc(-c2csc(-c3cn(C(=O)OC(C)(C)C)c4ccccc34)n2)c2cccnc21`: 36.1% (inactive); for `CC1(n2nnnc2N2CCCN(c3ncccc3N)CC2)CCC1`: 104% (inactive). The same measure for `N#CC1=C(N)Oc2c(c(N)nn2-c2ccccc2)C1c1ccc(Cl)cc1Cl` (stereo not given): 100% (inactive). The figure for `C=C(C)[C@@H]1CC[C@]2(C(=O)O)CC[C@]3(C)[C@H](CC[C@@H]4[C@@]5(C)C/C(=C/c6cccc(I)c6)C(=O)C(C)(C)[C@@H]5CC[C@]43C)[C@@H]12` is 17.9% (inactive); for `CC(=O)Oc1ccccc1C(=O)/C=C/c1cccc([N+](=O)[O-])c1` it is 43% (inactive); for `Oc1ccccc1/C=N\NC(=S)Nc1ccc(F)cc1` it is 41.5% (inactive). `Cc1ccc(S(=O)(=O)Nc2ccc(-c3cc(-c4cccc(F)c4)c(C#N)c(N)n3)cc2)cc1`: the growth was -31.7% (active). The figure for `COC(c1ccccc1)(c1ccccc1)c1ccccc1` is 99.1% (inactive).

For `CN(C)c1ccc(N=C2C=CC(=O)C=C2)cc1`, the growth is 96.3% (inactive).

Consider `COC(=O)[C@]12CC[C@@H](C)[C@H](C)[C@@H]1C1=CC(=O)[C@@H]3[C@@]4(C)C[C@@H](OC(C)=O)[C@H](OC(C)=O)[C@@](C)(COC(C)=O)[C@@H]4C(=O)C[C@@]3(C)[C@]1(C)CC2`, for which the growth was 50.2% (inactive). The same measure for `COc1cc(-c2cc3ncccc3c3nc(OCCN(C)C)c4cccnc4c23)cc(OC)c1OC`: 17.4% (inactive); for `NC1=NN(c2ccccc2)C(=O)/C1=C/c1ccc(Cl)cc1`: 101% (inactive). The figure for `CC(=O)Nc1cc(F)cc(C(F)(F)F)c1Cl` is 95.2% (inactive); for `c1ccc(-c2nc(Nc3ccc(-c4nc5ccccc5[nH]4)cc3)nc(N3CCOCC3)n2)cc1` it is -82.9% (active); for `O=C(NO)c1ccc(Cn2c(=O)n(-c3ccccc3)c(=O)c3ccccc32)cc1` it is 0.142% (active). The figure for `C/C(=N\Nc1ccc2ccccc2n1)c1ccccn1` is 10.3% (inactive); for `CC(=O)c1c(C)[nH]c(-c2nc3ccc(N4CCN(C)CC4)cc3[nH]2)c1-c1ccc(OCC2CCOCC2)cc1` it is 50.6% (inactive). For the compound `CC1=CC(=O)N(c2cccc3c(N4C(=O)C=C(C)C4=O)cccc23)C1=O`, the growth is 14.3% (inactive).

`O=C1C(Cl)=C(Nc2ccc(S(=O)(=O)c3ccc(NC4=C(Cl)C(=O)c5ccccc5C4=O)cc3)cc2)C(=O)c2ccccc21`: the growth is 0.736% (active). With `C[C@]12CC[C@@H]3c4ccc(O)cc4CC[C@H]3[C@@H]1C[C@H](O)[C@@H]2O`, the growth was 90.1% (inactive).

As to `CC1(c2ccccc2)OC1C(=O)O` (stereo not given), the growth is 102% (inactive). Regarding `CCCCN1CCCCn2c1nc1c2c(=O)n(C)c(=O)n1C`, the growth is 102% (inactive).

For `Cc1ccc2c(c1)c(-c1nc(-c3c[nH]c4ncccc34)cs1)cn2C`, the growth was 112% (inactive).

Turning to `C#CCC(C)(O)/C=C/C1=C(C)CCCC1(C)C` (stereo not given), the growth is 104% (inactive).

Take `Cc1csc(Nc2nc(-c3ccc(Cl)cc3)nc(C(Cl)(Cl)Cl)n2)n1`: the growth was 78.6% (inactive). The figure for `COc1cccc(-c2nn(-c3ccccc3)cc2-c2ccnc(NCCNS(=O)(=O)c3ccccc3)c2)c1` is 43.9% (inactive).
